High-throughput results: PubChem BioAssay, National Center for Advancing Translational Sciences (NCATS)
HP1b chromo inh: HP1-beta chromodomain-methylated histone interaction inhibition; AlphaScreen HP1-beta / biotin-H3K9me3 peptide binding; 390,000 tested, 0.56% active; Potency, µM (doses to about 114 µM), without a hit: top-dose activity change, negative = inhibition, actives largely listed as inhibitors; P83916; AID 540317; note: nearly all actives have a fitted effect of over 70% in size
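HP1-beta protein (50 nM final) preincubated 30 min at room temperature with biotinylated H3(1-18)K9me3 peptide (50 nM) in PBS pH 7.4, 0.01% Tween-20, then compound added for 30 min. AlphaScreen streptavidin donor/nickel chelate acceptor beads (10 ug/mL final), 30 min dark, luminescence read.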
JMJD2A Tudor: JMJD2A Tudor domain (human) inhibition | AlphaScreen JMJD2A-Tudor / H3K4me3 peptide binding | Potency, µM (doses to about 114 µM), for the others: at the highest dose activity change, negative = inhibition, most hits filed as inhibitors | 390,000 tested, 4.4% active | O75164; note: % is set by controls: 0 for no effect and ±100 for the full control effect; nearly all actives have a fitted effect of over 50% in size
Target sequence (O75164 whole entry, looked up, the tested form may be a part): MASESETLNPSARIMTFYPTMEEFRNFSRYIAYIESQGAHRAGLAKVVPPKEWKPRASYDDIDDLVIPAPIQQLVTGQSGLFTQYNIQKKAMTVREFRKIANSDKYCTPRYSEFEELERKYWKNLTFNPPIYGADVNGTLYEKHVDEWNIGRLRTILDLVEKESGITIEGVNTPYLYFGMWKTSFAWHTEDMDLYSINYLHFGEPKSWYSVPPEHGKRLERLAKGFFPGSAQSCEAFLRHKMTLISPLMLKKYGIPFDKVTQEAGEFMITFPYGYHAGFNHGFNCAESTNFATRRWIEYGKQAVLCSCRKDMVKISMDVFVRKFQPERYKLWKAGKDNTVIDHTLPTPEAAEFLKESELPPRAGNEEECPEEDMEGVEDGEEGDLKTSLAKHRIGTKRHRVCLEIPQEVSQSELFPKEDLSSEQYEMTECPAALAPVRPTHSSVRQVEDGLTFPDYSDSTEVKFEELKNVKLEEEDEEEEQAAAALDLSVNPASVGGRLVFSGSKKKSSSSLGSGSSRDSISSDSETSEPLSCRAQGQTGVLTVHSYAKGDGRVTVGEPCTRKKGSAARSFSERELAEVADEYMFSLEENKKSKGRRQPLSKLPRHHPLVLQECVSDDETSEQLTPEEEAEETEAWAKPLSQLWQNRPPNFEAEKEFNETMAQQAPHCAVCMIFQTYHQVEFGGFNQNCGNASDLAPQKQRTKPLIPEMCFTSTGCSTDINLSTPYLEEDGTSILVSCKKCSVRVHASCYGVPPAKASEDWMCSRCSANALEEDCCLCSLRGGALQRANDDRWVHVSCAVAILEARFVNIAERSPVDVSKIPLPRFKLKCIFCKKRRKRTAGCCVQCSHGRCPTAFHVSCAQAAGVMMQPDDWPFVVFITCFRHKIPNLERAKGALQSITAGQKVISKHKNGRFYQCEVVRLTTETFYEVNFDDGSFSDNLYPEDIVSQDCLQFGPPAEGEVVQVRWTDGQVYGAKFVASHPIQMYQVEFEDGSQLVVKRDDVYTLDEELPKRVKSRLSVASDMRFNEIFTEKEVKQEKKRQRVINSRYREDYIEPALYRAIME
12-LOX inh: blocks human arachidonate 12S-lipoxygenase; P18054; Potency, µM (series often up to 108 µM), without a hit: top-dose activity change, negative = inhibition, hits mostly inhibitors; purified 12hLO, xylenol orange hydroperoxide absorbance; 580,000 tested, 1.1% active; AID 1671190; note: % is set by controls: 0 for no effect and ±100 for the full control effect
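Hydroperoxide product was detected by ferrous iron/xylenol orange as the 573 to 405 nm absorbance ratio. Arachidonic acid at 40 uM (final) was turned over for 30 min at room temperature by 150 nM human 12hLO, pH 7.0 Hepes buffer, after 15 min compound preincubation.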
BAZ2B block: blocks human BAZ2B; 360,000 tested, 4.4% active; AlphaScreen BAZ2B-H3K14Ac peptide displacement; Potency, µM (series often up to 114 µM), inactives show at the top dose activity change, negative = inhibition, usual class: inhibitors; Q9UIF8; AID 504333; note: % is set by controls: 0 for no effect and ±100 for the full control effect; nearly all actives have a fitted effect of over 60% in size
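In this displacement format the biotinylated H3(5-23) peptide acetylated at Lys14 serves as ligand at 50 nM, with BAZ2B at 50 nM in PBS pH 7.4 containing 0.01% Tween-20. Donor and acceptor beads are 10 ug/mL final.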
G9a block: blocks human histone lysine methyltransferase G9a; Potency, µM (top dose mostly 102 µM), for inactives: top-dose activity, negative = inhibition, usual class: inhibitors; G9a H3K9 monomethylation, AlphaScreen, 2 h; 350,000 tested, 8.8% active; note: % is set by controls: 0 for no effect and ±100 for the full control effect; nearly all actives have a fitted effect of over 75% in size
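Step 1: enzyme (final 20 nM) with compound, 15 min RT. Step 2: substrate peptide 500 nM and SAM 20 uM, 2 h RT. Step 3: anti-H3K9me1 antibody and AlphaScreen beads, 10 min, then plate read.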
Sfp inh: inhibitors of Bacillus subtilis Sfp phosphopantetheinyl transferase; Q9F4F7; Biochemical Sfp PPTase activity, qHTS; Potency, µM, inactives show largest response in the series, negative = inhibition, usual class: inhibitors; 310,000 tested, 3.5% active;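 note: the enzyme is Sfp with the accession as filed and its product quenches rhodamine fluorescence; 0% = enzyme reaction without inhibitor and -100% = no enzyme wells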
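Fluorescence-quenching assay with 15 nM Sfp, 5 uM rhodamine-CoA and 12.5 uM BHQ-2-labelled ybbR peptide in pH 7.6 Hepes/MgCl2 buffer. Enzyme was pre-incubated with compound for 15 min at room temperature. Rate was taken from the 30-min fluorescence change (525/598 nm).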
The depositor's hits bear a star; [ ] = remark or other dose. Only some compounds are listed: those with a hit (about 8.7% of all), similar ones and a draw of the others. Calls come from the whole dose curve; as a rule, active = well fitted curve in the direction sought with a large enough effect; inconclusive = small, poorly fitted or top-dose-only effect, or another doubt; inactive = no such curve, though single readings can be large; an effect the other way counts as inactive or inconclusive. Potency is the fitted concentration of half-maximal effect.

How did COc1ccc(S(=O)(=O)N2CCN(Cc3ccc4c(c3)OCO4)CC2)cc1 do in these assays?
HP1b chromo inh: 18.1%; JMJD2A Tudor: -27.3%; 12-LOX inh: -5.0%; BAZ2B block: inconclusive; G9a block: -5.5%; Sfp inh: 13.8%

Results for Cc1ccc2sc(N(CCCN(C)C)C(=O)c3ccc(S(=O)(=O)N(C)C)cc3)nc2c1C ?
HP1b chromo inh: 30.9%; JMJD2A Tudor: -4.3%; 12-LOX inh: -13.5%; G9a block: inconclusive; Sfp inh: -0.8%

What do the screens show for `CC(=O)Nc1ccc(SCC(=O)c2ccc(Br)s2)cc1`?
HP1b chromo inh: inconclusive; JMJD2A Tudor: inconclusive; 12-LOX inh: inconclusive; BAZ2B block: 50.1µM*; G9a block: 22.4µM*; Sfp inh: 50.1µM*

What do the screens show for `CC(C)C(=O)NC(=S)Nc1ccccc1C(=O)NC1CCCCC1`?
HP1b chromo inh: -2.4%; JMJD2A Tudor: -18.9%; 12-LOX inh: -19.0%; BAZ2B block: -5.2%; G9a block: 50.1µM*; Sfp inh: 5.4%

How did O=[S+]([O-])(NCC1CN(Cc2ccc3[nH]ccc3c2)CC12CN(c1ccccc1)C2)c1ccccc1 (configuration not stated) do in these assays?
12-LOX inh: 35.5µM*

Results for Cc1cc(C)c2sc(N(CCCN(C)C)C(=O)c3ccc(Br)s3)nc2c1 ?
HP1b chromo inh: -3.5%; JMJD2A Tudor: inconclusive; 12-LOX inh: inconclusive; BAZ2B block: 50.1µM*; G9a block: inconclusive; Sfp inh: -16.3%

What do the screens show for `CN(C)/C=C1/C=C(c2ccccc2)OC1=O`?
HP1b chromo inh: -15.2%; JMJD2A Tudor: -27.6%; 12-LOX inh: inconclusive; BAZ2B block: -32.2%; G9a block: 35.5µM*; Sfp inh: 39.8µM*

How did O=C(NCc1cccs1)c1ccc2c(c1)OCCCO2 do in these assays?
12-LOX inh: 13.3%

How did CCC(C)NC(=O)CSc1ccc(NC(C)=O)cc1 (configuration not stated) do in these assays?
HP1b chromo inh: 27.4%; JMJD2A Tudor: 1.6%; 12-LOX inh: 64.2%; BAZ2B block: -3.3%; G9a block: -7.5%[12.7 µM]; Sfp inh: 21.4%

How did COCCCn1c(CCn2cc(Cl)cn2)n[nH]c1=S do in these assays?
12-LOX inh: -29.8%

Results for Cc1cccc2sc(NNC(=O)c3cc(=O)c4ccccc4o3)nc12 ?
HP1b chromo inh: -11.8%; JMJD2A Tudor: inconclusive; 12-LOX inh: 31.6µM*; BAZ2B block: 44.7µM*; Sfp inh: 44.7µM*

How did CC(C)Cn1c(N)c(C(=O)COC(=O)c2cc(-c3ccccc3)nc3ccccc23)c(=O)n(C)c1=O do in these assays?
HP1b chromo inh: 30.9%; JMJD2A Tudor: -7.0%; 12-LOX inh: -4.8%; BAZ2B block: -9.0%; G9a block: inconclusive; Sfp inh: 7.8%

How did Cc1ccc(S(=O)(=O)/N=C2/NC(=O)/C(=C\c3cc(Br)cc(Br)c3O)S2)cc1 do in these assays?
HP1b chromo inh: inconclusive; JMJD2A Tudor: 50.1µM*; BAZ2B block: 31.6µM*; G9a block: 31.6µM*; Sfp inh: inconclusive

How did COc1ccccc1OCc1cc(C(=O)N(C)CCC2CCOCC2)no1 do in these assays?
12-LOX inh: 16.0%

Results for Cc1csc(NC(=O)C2C3C=CC(O3)C2C(=O)O)n1 (configuration not stated) ?
HP1b chromo inh: 10.5%; JMJD2A Tudor: 25.1µM*; 12-LOX inh: -11.6%; BAZ2B block: -30.0%; G9a block: inconclusive; Sfp inh: inconclusive

How did CCOc1ccccc1/C=N/n1c(COc2ccccc2)n[nH]c1=S do in these assays?
HP1b chromo inh: -3.7%; JMJD2A Tudor: inconclusive; 12-LOX inh: inconclusive; BAZ2B block: inconclusive; G9a block: 14.1µM*; Sfp inh: 35.5µM*

What do the screens show for `CC1CCCCN1C(=O)COC(=O)c1cc([N+](=O)[O-])ccc1N` (configuration not stated)?
HP1b chromo inh: 3.5%; JMJD2A Tudor: -7.9%; 12-LOX inh: inconclusive; BAZ2B block: -26.3%; G9a block: 39.8µM*

How did COc1cccc(C2c3c(ncn(CCN4CCOCC4)c3=N)Oc3ccc4ccccc4c32)c1 (configuration not stated) do in these assays?
JMJD2A Tudor: -35.4%

Results for CCOCCCNC(=O)CN1CCCc2nc(C3CC3)ncc2C1=O ?
12-LOX inh: 19.4%

What do the screens show for `CCCCN(CC)C(=S)Nc1ccc2nc(N3CCN(C)CC3)cc(C)c2c1`?
HP1b chromo inh: -1.3%[57 µM]; JMJD2A Tudor: inconclusive; 12-LOX inh: 1.9%; BAZ2B block: inconclusive; G9a block: 39.8µM*; Sfp inh: -11.9%

How did O=C(NCCN1CCCCCC1)C1CCC(CNS(=O)(=O)c2cccc3cccnc23)CC1 (configuration not stated) do in these assays?
HP1b chromo inh: 25.4%; JMJD2A Tudor: inconclusive; 12-LOX inh: -1.4%; BAZ2B block: -31.9%; G9a block: 44.7µM*; Sfp inh: 6.8%

Results for O=C(c1ccccc1OCC1CCCN(Cc2cccc(O)c2)C1)N1CCCC1 (configuration not stated) ?
12-LOX inh: 39.4%

Results for CCC1C(=O)CC(c2ccco2)NC1c1ccco1 (configuration not stated) ?
HP1b chromo inh: 26.6%; JMJD2A Tudor: -10.1%; 12-LOX inh: 369.4%; BAZ2B block: 8.5%; G9a block: -14.8%[59 µM]; Sfp inh: 2.7%

Results for COc1ccc(NC(=S)N2CCN(c3ncccn3)CC2)c(OC)c1 ?
HP1b chromo inh: 44.9%; JMJD2A Tudor: -11.4%; 12-LOX inh: inconclusive; BAZ2B block: 3.0%; G9a block: -34.6%; Sfp inh: 50.1µM*

How did CCc1ccc[n+](-c2[nH]c(=O)sc2/C=N/NC([S-])=Nc2ccccc2)c1 do in these assays?
HP1b chromo inh: -38.4%; JMJD2A Tudor: inconclusive; 12-LOX inh: -19.5%; BAZ2B block: inconclusive; G9a block: 22.4µM*; Sfp inh: -20.9%

What do the screens show for `Cc1ccc2nc(-c3ccc(NC(=O)C4CCC(C)(C(=O)O)C4(C)C)cc3)sc2c1` (configuration not stated)?
12-LOX inh: -1.3%

What do the screens show for `Cc1ccc2c(c1)c1c(n2CC2COC(C)(C)O2)C(=O)CCC1` (configuration not stated)?
HP1b chromo inh: 43.7%; JMJD2A Tudor: 34.1%; 12-LOX inh: inconclusive; BAZ2B block: 3.4%; G9a block: 19.7%[59 µM]; Sfp inh: 0.1%

What do the screens show for `CCOC(=O)c1cccc(NC(=O)N2CC[C@@H](CC(=O)NCc3ccc(OC)c(OC)c3)[C@@H](CC)C2)c1`?
12-LOX inh: 54.3%

How did Cc1nnc(N2C(=O)c3cccc4c([N+](=O)[O-])ccc(c34)C2=O)s1 do in these assays?
HP1b chromo inh: 54.4%; JMJD2A Tudor: -4.7%; 12-LOX inh: inconclusive; BAZ2B block: -21.1%; G9a block: 50.1µM*; Sfp inh: -19.4%
